Results on 5 molecules are retold here after PubChem BioAssay (NCATS).

Assay [1] is described as follows: Cell Viability - BJ (AID 421; calls by dose curve;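 also: potency is read from the fitted curve at half-maximal effect; cells exposed to compound for 40 hours at 37 °C before readout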). The settings on record: BJ fibroblast viability, qHTS. The method in brief:
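Quantitative HTS: ATP depletion in BJ cells after 40 hr compound exposure in complete culture medium, detected with CellTiter-Glo; AC50 from standard Hill fits.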
(Quantitative high-throughput screening tests each substance at several concentrations.)

The nature of assay [2]: Cell Viability - Hek293 (AID 427;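 active = compounds whose dose-response curve shows a full or clear partial loss of cell viability, called from curve shape rather than a numeric limit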;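 also: potency is read from the fitted curve at half-maximal effect; cells exposed to compound for 40 hours at 37 °C before reading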). The settings on record: qHTS. The method in brief: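 AC50 values derive from Hill-modelled concentration-response of ATP-based luminescence, normalized between DMSO-only and 100 uM tamoxifen controls. Cells were exposed in complete culture medium for 40 hr at 37 °C before detection.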
A short description of assay [3]: Cell Viability - HUV-EC-C (AID 542). Also: % is scaled to controls: 0 for no effect and ±100 for the full control effect; nearly all actives have a fitted effect of over 35% in size. The settings on record: HUV-EC-C endothelial cell viability, qHTS; series mostly up to 92.2 µM. The method in brief:
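Cells were seeded at 1000 per well and incubated 5 hr at 37 °C before compound addition. After 40 hr at 37 °C, CellTiter-Glo reagent was added for 20 min and luminescence read. AC50 values came from Hill-equation modelling.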

Assay [4] is described as follows: Cellular Toxicity (caspase-3) HUV-EC-C (AID 656). The settings on record: HUV-EC-C cells, caspase-3 activation (apoptosis), vehicle = 0, 100 µM tamoxifen = 100%; series mostly up to 92.2 µM. The method in brief:
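Concentration-dependent caspase 3/7 induction was assessed in HUV-EC-C cells exposed for 16 hours. Data scaled between DMSO and tamoxifen (100 uM) controls.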

Assay [5] is described as follows: Cellular Toxicity (caspase-3) MRC-5 (AID 659). The settings on record: MRC-5 cells, luminescence, normalized: DMSO 0%, 10 µM staurosporine 100%; series mostly up to 91.7 µM. The method in brief: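 Apoptosis readout in MRC-5 cells: luciferase light generated after caspase 3/7 cleaves a peptide-aminoluciferin substrate, measured post 16 hr compound incubation at 37 °C.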

A short description of assay [6]: Cellular Toxicity (caspase-3) Mesangial (AID 660).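 Also: combined caspase 3 and 7 activity read by Caspase-Glo luminescence; cells exposed to compound for 16 h before the caspase read.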 The settings on record: mesangial cells, normalized: DMSO 0%, 100 µM tamoxifen 100%; series mostly up to 91.7 µM. The method in brief:
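Seed cells derived from normal human renal glomeruli, incubate 5 h, add compounds across concentrations and incubate 16 h at 37 °C. Caspase 3/7 activation is then quantified by luciferase light, with AC50 derived by Hill modeling.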

Assay [7] can be described thus: Cellular Toxicity (caspase-3) SK-N-SH (AID 661). The settings on record: SK-N-SH caspase-3 activation, qHTS; series mostly up to 91.7 µM. The method in brief: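 Cells were seeded and incubated 5 hr at 37 °C, dosed with compound over a concentration range for 16 hr, then given Caspase-Glo 3/7 reagent for 1 hr at room temperature before luminescence reading.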
Assay [8] can be described thus: Cellular Toxicity (caspase-3) Hek293 (AID 664).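 Also: cells exposed to compound for 16 h at 37 °C before readout.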 The settings on record: HEK293 caspase-3 activation, DMSO = 0%, 100 µM tamoxifen = 100%; at 92.2 µM (top of the series). The method in brief: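 qHTS, HEK293 (human embryonic kidney), 16 h cpd exposure in complete medium. Caspase-3/7 activation = luminescence increase; normalized to DMSO/100 uM tamoxifen; Hill-fit AC50.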

Assay [9] is described as follows: Cellular Toxicity (caspase-3) NIH 3T3 (AID 666).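 Also: caspase signal read after 16 h compound exposure; 0% = DMSO basal and 100% = 100 µM tamoxifen stimulation.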 The settings on record: NIH 3T3 caspase-3 activation, apoptosis/toxicity; series mostly up to 92.2 µM. The method in brief: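 Cells were plated at 1000 per well and incubated 5 hr at 37°C, then compound was added for 16 hr. Caspase-Glo 3/7 reagent followed for 20 min at room temperature before luminescence was read.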

Assay [10] is described as follows: MultiTox-Fluor Cytotoxicity Assay - LYMP1-001 - Dead Cells (AID 946).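 Also: 0% = DMSO and 100% = tetraoctylammonium bromide.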 The settings on record: LYMP1-001 lymphoblastoid cells, dead-cell protease fluorescence; series mostly up to 92.2 µM. The method in brief:
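In this qHTS, 15 uM tetraoctylammonium bromide defined 100% and DMSO defined basal activity. Lymphoblastoid cells (LYMP1-001, 2500 per well) received compound for 16 hr at 37 C before a fluorogenic dead-cell substrate readout at 485/520 nm.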

Assay [11] is described as follows: Cell Viability - LYMP1-002 - Assay at 16 hr (AID 948).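 Also: 0% = DMSO alone and full effect = 92 µM tetraoctylammonium bromide.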 The settings on record: LYMP1-002 lymphoblastoid cell viability; series mostly up to 92.2 µM. The method in brief:
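In this qHTS, lymphoblastoid LYMP1-002 cells (human) receive compounds for 16 hr at 37 C. Viability is taken from CellTiter-Glo ATP luminescence, and AC50 derives from standard Hill fits.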

Assay [12] is described as follows: Cell Viability - LYMP2-013 (AID 970).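 Also: cells exposed to compound for 24 h at 37 °C; 0% = DMSO only and full inhibition = tetraoctylammonium bromide control; nearly all actives have a fitted effect of over 55% in size.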 The settings on record: LYMP2-013 lymphoblastoid cells viability; series mostly up to 92.2 µM. The method in brief:
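Cytotoxicity is scored as a concentration-dependent drop in intracellular ATP in human lymphoblastoid cells after 24 hr compound exposure at 37 C. ATP is quantified by luciferase luminescence, and AC50 values come from Hill-equation modeling.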

Assay [13] is described as follows: Cell Viability - LYMP2-019 (AID 973).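 Also: cells exposed to compound for 24 h at 37 °C; 0% = DMSO alone and full effect = 92 µM tetraoctylammonium bromide; nearly all actives have a fitted effect of over 55% in size.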 The settings on record: LYMP2-019 lymphoblastoid cell line viability; series mostly up to 92.2 µM. The method in brief: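 Cytotoxicity is scored as a concentration-dependent drop in cellular ATP after cells (2500/well) receive compound for 24 hr at 37 C. Tetraoctylammonium bromide serves as positive control.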
The nature of assay [14]: Cell Viability - LYMP2-026 (AID 989).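 Also: cells exposed to compound for 24 h at 37 °C; % is scaled to controls: 0 for no effect and ±100 for the full control effect; nearly all actives have a fitted effect of over 50% in size.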 The settings on record: LYMP2-026 lymphoblastoid cell viability, qHTS; series mostly up to 92.2 µM. The method in brief:
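Cells are seeded at 2500 per well and held 5 hr at 37 C. Compounds are added in concentration series for 24 hr, then CellTiter-Glo reagent is applied and luminescence read.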

Assay [15] can be described thus: qHTS assay for small molecule agonists of retinoid X receptor alpha signaling (AID 588544; calls by dose curve;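 as to activation: 0% = DMSO basal wells and 100% = reference agonist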). The settings on record: HEK293T RXRa-UAS-bla, beta-lactamase reporter, 18 h; 530 nm emission.
Assay [16] addresses Retinoic acid receptor RXR-alpha (Homo sapiens) (UniProt P19793). The assay is described as above. The settings on record: HEK293T RXRa-UAS-bla, beta-lactamase reporter, 18 h; series mostly up to 76.7 µM.
Assay [17] is described as follows: qHTS assay for small molecule antagonists of retinoid X receptor alpha signaling (AID 588546).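 Also: cells stimulated with 9-cis-retinoic acid as agonist; % is scaled to controls: 0 for no effect and ±100 for the full control effect.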 The settings on record: HEK293T RXRa-UAS-bla, beta-lactamase ratio, antagonist mode; measured here: W530 green channel, cytotoxicity proxy. The method in brief:
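Beta-lactamase reporter inhibition, read as CCF4 fluorescence ratio (ex 405, em 460/530 nm) after 2 h at RT. HEK293T UAS-bla cells, 2500/well, were stimulated with 9-cis-RA at 500 or 100 nM final alongside test compound for 18 h at 37 C.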

In assay [18] the target is Peroxisome proliferator-activated receptor alpha (Homo sapiens) (UniProt Q07869). As to the kind of experiment: qHTS assay for small molecule agonists of the peroxisome proliferator-activated receptor alpha (PPARalpha) signaling pathway (AID 651778). Also: % of control where 0% means no effect. The settings on record: PathHunter PPARalpha complementation, chemiluminescence, 6 h; stronger effect = higher value. The method in brief: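 Cells plated at 2,000/well and held overnight at 37 C, 5% CO2, then compound added by pin tool for 6 hr; after PathHunter detection reagent and 60 min at room temperature, chemiluminescence from enzyme complementation was read.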
Chain of Peroxisome proliferator-activated receptor alpha (Homo sapiens) (Q07869 whole entry, looked up): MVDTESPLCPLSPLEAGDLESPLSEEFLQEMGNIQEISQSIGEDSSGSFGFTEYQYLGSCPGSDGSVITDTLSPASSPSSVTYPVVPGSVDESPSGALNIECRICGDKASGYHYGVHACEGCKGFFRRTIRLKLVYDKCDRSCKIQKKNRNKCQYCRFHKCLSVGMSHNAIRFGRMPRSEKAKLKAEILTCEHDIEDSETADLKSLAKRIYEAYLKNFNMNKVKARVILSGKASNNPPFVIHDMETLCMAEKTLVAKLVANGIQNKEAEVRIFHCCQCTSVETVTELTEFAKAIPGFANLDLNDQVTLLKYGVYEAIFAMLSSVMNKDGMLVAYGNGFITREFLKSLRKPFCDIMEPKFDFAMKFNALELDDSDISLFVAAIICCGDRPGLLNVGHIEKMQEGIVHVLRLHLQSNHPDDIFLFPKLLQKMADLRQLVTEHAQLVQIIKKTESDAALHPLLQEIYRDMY

Assay [19] in a line: qHTS assay for small molecule agonists of the antioxidant response element (ARE) signaling pathway measured by Nrf2-dependant transcriptional activity - cell viability counter screen (AID 720653; active = well fitted curve in the direction sought with a large enough effect in the repeat runs; an effect the other way counts as inactive or inconclusive; also: % is scaled to controls: 0 for no effect and ±100 for the full control effect). The settings on record: ARE-bla HepG2 viability, CellTiter-Glo ATP luminescence, 16 h; stronger effect = lower value. The method in brief:
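ARE-bla HepG2 cells (2,000/well) rested 5 hrs at 37C/5% CO2, then exposed to compounds in DMSO for 16 hrs. Viability was read in the same wells as intracellular ATP by luminescence, 30 min at room temperature after reagent addition.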

Assay [20] in a line: qHTS assay for cell viability of the p53RE-bla HCT-116 cell line (AID 743292). Also: % is scaled to controls: 0 for no effect and ±100 for the full control effect; nearly all actives have a fitted effect of over 55% in size. The settings on record: p53RE-bla HCT-116 viability, ATP luminescence, 16 h; series mostly up to 95 µM. The method in brief:
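In this qHTS counter-screen, metabolically competent p53RE-bla HCT-116 cells were counted via their ATP content. Compounds were applied for 16 h at 37 C and luciferase-coupled luminescence was measured.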

Where “and” joins values, the source holds several entries; their conditions need not be identical. Equal entries are not always repeated. Results filed as inconclusive are left out. Calls of active or inactive are those of the source. Unless noted, calls follow the shape of the dose curve; as a rule, active = well fitted curve in the direction sought with a large enough effect; inconclusive = small, poorly fitted or top-dose-only effect, or another doubt; inactive = no such curve, though single readings can be large; an effect the other way counts as inactive or inconclusive.

Chain of Retinoic acid receptor RXR-alpha (Homo sapiens) (P19793 whole entry, looked up): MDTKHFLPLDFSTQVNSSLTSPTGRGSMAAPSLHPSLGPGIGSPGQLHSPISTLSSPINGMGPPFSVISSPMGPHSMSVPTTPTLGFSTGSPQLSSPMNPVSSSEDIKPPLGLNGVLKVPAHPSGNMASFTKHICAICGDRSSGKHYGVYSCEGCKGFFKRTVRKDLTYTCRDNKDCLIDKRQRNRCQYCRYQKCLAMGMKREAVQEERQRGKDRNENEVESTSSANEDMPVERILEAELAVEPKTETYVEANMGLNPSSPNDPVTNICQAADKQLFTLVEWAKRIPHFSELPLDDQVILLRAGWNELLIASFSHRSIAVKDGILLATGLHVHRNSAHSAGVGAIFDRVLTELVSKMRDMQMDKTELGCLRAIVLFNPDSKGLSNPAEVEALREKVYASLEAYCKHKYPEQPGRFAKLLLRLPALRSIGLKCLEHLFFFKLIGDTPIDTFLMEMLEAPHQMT

For `O=[N+]([O-])c1ccccc1O`, the Potency in assay [1] and in [2] was > 92 µM (inactive) each time. The Potency entry in [3], in assay [7], in assay [9], in [12], in assay [13] and in assay [14] was “inactive” each time. In [20], the Potency result is “inactive”. Moreover, the molecule was classed as inactive in assay [4], in [5], in [6], in assay [10], in assay [11] and in assay [16]. The caspase-3 activation in [8] was -0.522% (inactive). Moreover, the max response in assay [15] is -4.21%; in [17] it was -5.99%; in assay [18], -0.691% (inactive); in assay [19], 5.01% (inactive).
On to `CCOS(C)(=O)=O`, for which the Potency in [1] and in assay [2] was > 92 µM (inactive) throughout. The Potency entry in assay [3], in assay [7], in assay [9], in [12], in [13] and in assay [14] was “inactive” throughout. Moreover, the Potency entry in assay [20] was “inactive”. Besides, the molecule was called inactive in assay [4], in [5], in [6], in assay [10], in [11] and in assay [16]. Also, the caspase-3 activation in assay [8] is -3.11% (inactive). The max response was -9.22% in assay [15], -8.7% in assay [17], 0.417% (inactive) in assay [18] and -5.61% (inactive) in [19].
As for `BrC(Br)Br`, the Potency in assay [1] and in assay [2] was > 92 µM (inactive) throughout. Also, the Potency entry in [3], in assay [7], in assay [9], in assay [12], in assay [13] and in assay [14] was “inactive” in each case. In assay [20], the Potency entry was “inactive”. For the same molecule, the call in assay [4], in assay [5], in assay [6], in assay [10], in assay [11] and in assay [16] was inactive. For the same molecule, the caspase-3 activation in assay [8] is -0.311% (inactive). In addition, the max response in assay [15] was 0.74%; in assay [17], -5.42%; in assay [18] it was -7% (inactive); in [19], -14.5% (inactive).
For `Cc1ccc(N)cc1N`, the Potency in [1] and in assay [2] was > 92 µM (inactive) in each case. The Potency result in assay [3], in assay [7], in assay [9], in [12], in assay [13] and in assay [14] was “inactive” in each case. Further, the Potency result in assay [20] is “inactive”. For the same molecule, the outcome in assay [4], in assay [5], in assay [6], in assay [10], in assay [11] and in [16] was inactive. For the same molecule, the caspase-3 activation in assay [8] was 0.128% (inactive). In addition, the max response in assay [15] was -4.9% and 16.6%; in [17], -0.584% and 0.527%; in [18] it was 6.43% (inactive) and -0.158% (inactive); in assay [19], 0.265% (inactive) and 5.03% (inactive).
`O=C(O)C(Br)CBr` (centres undefined): the Potency in assay [1] and in [2] was > 92 µM (inactive) throughout. For the same molecule, the Potency entry in assay [3], in [7], in assay [9], in assay [12], in assay [13] and in assay [14] was “inactive” each time. The Potency result in [20] was “inactive”. In addition, the result in assay [4], in assay [5], in [6], in assay [10], in assay [11] and in assay [16] was inactive. The caspase-3 activation in assay [8] was 1.8% (inactive). In addition, the max response in assay [15] is 10.3%; in [18], 1.03% (inactive); in [19] it was 0.981% (inactive).
